Screening data: PubChem BioAssay, National Center for Advancing Translational Sciences (NCATS)
Eya2 inh: inhibitors of human Eya2 phosphatase activity; 330,000 compounds, 0.006% hits; AID 488837; recombinant Eya2, OMFP fluorescence dephosphorylation (OMFP is methylfluorescein phosphate); O00167; Potency, µM (top dose mostly 76.9 µM), for inactives: at the top dose activity, negative = inhibition, most hits filed as inhibitors; note: potency is the fitted concentration of half-maximal effect
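Eya2 (0.2 uM) preincubated 10 min at ambient with compound, then OMFP substrate added at 50 uM; 10 min reaction in 50 mM HEPES pH 7.5, 50 mM NaCl, 5 uM MgCl2, 0.05% BSA, 1 mM DTT. Fluorescence read at Ex 485/Em 525 nm.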
Six1-Eya2 blk: Six1/Eya2 interaction inhibition; Q15475+O00167; 360,000 compounds, 0.56% hits; AlphaScreen GST-Six1/His-Eya2 binding, biochemical; stronger effect = lower value; activity change, % (no concentration beside the values); AID 651725; in the data active = activity change below about -65%; inconclusive = mostly about -30% to -63%
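GST-Six1 + His-Eya2 (5X stock: 250/500 nM); Tris pH 8.0, 300 mM NaCl, 0.05% BSA, 0.02% Tween 20; GSH donor/Ni acceptor beads; 1 h 37 °C dark; AlphaScreen readout.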
CtBP-E1A inh: blocks the CtBP interaction with E1A. activity change, % (test concentration not listed). AID 651724. AlphaScreen GST-E1A/His-CtBP binding, 1536-well; stronger effect = lower value. 340,000 compounds, 0.49% hits; in the data active = activity change below about -65%; inconclusive = mostly about -30% to -63%
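GST-E1A and His-tagged CtBP (125 nM each as 5X stock) were preincubated with pin-transferred compound for 2 h at 37 °C in the dark, then glutathione donor and nickel acceptor beads were added for 1 h before AlphaScreen reading.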
B2AR arrestin: beta2AR (human) beta-arrestin recruitment activity; AID 492947; beta-arrestin recruitment to beta2AR, cell-based reporter; P07550; Potency, µM (doses to about 46.1 µM), for inactives: at the top dose activation, most hits filed as activators; 330,000 compounds, 0.02% hits;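 note: potency is the fitted concentration of half-maximal effect; 0% = DMSO controls and full agonism = EC100 isoproterenol or metaproterenol; nearly all actives have a fitted effect of over 65% in size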
L3MBTL1 block: blocks human L3MBTL1 | AlphaScreen L3MBTL1–H3K9me1 peptide binding | Potency, µM (titrated, usually from 57.1 µM), for the others: at the top dose activity, negative = inhibition, usual class: inhibitors | 230,000 compounds, 0.66% hits | AID 485360; note: potency is the fitted concentration of half-maximal effect; nearly all actives have a fitted effect of over 60% in size
Target sequence (Q9Y468 whole entry, looked up): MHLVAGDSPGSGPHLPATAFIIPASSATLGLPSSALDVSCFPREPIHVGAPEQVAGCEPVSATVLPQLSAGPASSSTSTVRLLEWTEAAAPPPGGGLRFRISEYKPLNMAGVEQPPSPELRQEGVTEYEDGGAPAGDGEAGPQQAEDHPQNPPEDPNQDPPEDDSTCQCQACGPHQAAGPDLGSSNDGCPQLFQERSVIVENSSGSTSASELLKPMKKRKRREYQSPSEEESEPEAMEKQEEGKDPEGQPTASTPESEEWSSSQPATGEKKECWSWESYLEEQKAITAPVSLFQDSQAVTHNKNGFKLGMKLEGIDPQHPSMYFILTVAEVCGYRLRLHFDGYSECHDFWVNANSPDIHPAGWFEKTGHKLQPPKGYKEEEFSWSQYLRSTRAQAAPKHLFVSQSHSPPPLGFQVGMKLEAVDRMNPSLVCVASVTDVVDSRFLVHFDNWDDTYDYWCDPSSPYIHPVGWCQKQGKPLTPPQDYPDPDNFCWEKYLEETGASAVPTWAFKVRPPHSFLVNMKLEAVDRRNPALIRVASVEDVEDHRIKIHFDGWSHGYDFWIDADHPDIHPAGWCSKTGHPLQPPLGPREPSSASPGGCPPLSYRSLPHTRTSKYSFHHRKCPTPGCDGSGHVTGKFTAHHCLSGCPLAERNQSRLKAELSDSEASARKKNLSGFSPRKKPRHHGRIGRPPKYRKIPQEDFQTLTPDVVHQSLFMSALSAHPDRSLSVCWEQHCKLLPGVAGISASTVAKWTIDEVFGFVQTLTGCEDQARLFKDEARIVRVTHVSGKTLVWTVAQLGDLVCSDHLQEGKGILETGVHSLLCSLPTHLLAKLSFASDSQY
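L3MBTL1 (50 nM) pre-complexed 30 min with biotinylated H3(1-15)K9me1 peptide (75 nM), then compounds added for 30 min at room temperature; AlphaScreen streptavidin donor/nickel chelate acceptor beads (10 ug/mL final) read after 30 min dark incubation.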
Active calls of the source: *; ? = inconclusive; nt = no result given; [ ] = another dose, or the depositor's remark. An excerpt weighted towards active compounds, which were near 0.9% of everything screened. Unless noted, calls come from the whole dose curve; as a rule, active = well fitted curve in the direction sought with a large enough effect; inconclusive = small, poorly fitted or top-dose-only effect, or another doubt; inactive = no such curve, though single readings can be large; an effect the other way counts as inactive or inconclusive. Unless noted, % is set by controls: 0 for no effect and ±100 for the full control effect.

SMILES	Eya2 inh	Six1-Eya2 blk	CtBP-E1A inh	B2AR arrestin	L3MBTL1 block
Cc1cc([N+](=O)[O-])nn1CC(=O)N/N=C/c1ccc(O)cc1O	1.3%	-85.2*	?	0.0%	nt
CC(=O)N/N=C/c1cc(C(C)(C)C)cc(/C=N/NC(C)=O)c1O	7.0%	-76.1*	-87.8*	-0.3%	-11.4%
CN(C)S(=O)(=O)c1cccc(NC(=S)N/N=C/c2ccc(O)c(O)c2O)c1	-1.8%	-92.7*	-97.3*	0.1%	1.58µM*
CCNC(=S)NNC(=O)c1ccccc1Cl	-1.3%	10.1	9.3	-1.0%	8.2%
Cc1cc(NS(=O)(=O)c2cc(Cl)sc2Cl)no1	-2.9%	1.8	7.3	-0.1%	nt
CCOc1ccccc1-n1c(SCC(N)=O)nnc1-c1ccc(O)cc1	-13.2%	-89.7*	-90.4*	0.0%	16.0%
Cc1cc(Br)cc(/C=N/NC(=O)c2ccc3c(c2)OCO3)c1O	2.6%	-0.2	nt	-0.5%	-9.2%
O=C(O)c1cccc(-n2cccc2/C=C2\NC(=O)N(Cc3ccc(F)cc3)C2=O)c1	0.0%	-21.3	-11.6	-0.5%	?
COc1ccc(O)c(/C=N/NC(=S)Nc2cccnc2)c1	8.7%	-89.6*	nt	0.1%	11.2µM*
CCOc1ccc(N(CC(=O)NC2CCCCC2)C(=O)CCC(=O)Nc2nccs2)cc1	-5.5%	5.6	0.8	-0.5%	nt
Cc1cccc2cc3c(N)c(C#N)sc3nc12	-10.8%	7.5	-2.8	-0.4%	28.7%
Cc1ccc(C2=NN=C(NC(=O)CSc3nnc4c5ccccc5n(C)c4n3)SC2)cc1	13.3%	-72.0*	?	-0.7%	-28.4%
Nc1c(S(=O)(=O)O)cc(NC(=O)c2ccccc2)c2c1C(=O)c1ccccc1C2=O	0.3%	-70.6*	nt	-0.8%	nt
CCOC(=O)C1CCCN(S(=O)(=O)CCNC(=O)c2ccc3c(c2)OCO3)C1 (stereo unspecified)	16.8%	3.8	6.5	0.1%	2.4%
CC1C(=O)C(C)C(c2ccc(Cl)cc2)NC1c1ccc(Cl)cc1 (stereo unspecified)	nt	-5.3	13.7	nt	nt
CCOc1cc(N2CCOCC2)c(OCC)cc1NC(C)C(=O)N1CCN(CC)CC1 (stereo unspecified)	-0.9%	-25.0	-16.3	0.5%	17.8µM*
CCc1nc2ccccc2c(C(=O)Nc2ccc(F)cc2)c1C	-1.7%	-0.2	7.8	0.4%	-0.4%
c1cnc2c(c1)ccc1cccnc12	0.6%	-90.4*	-75.8*	?	3.16µM*
O=C(Cn1nc2ccccc2n1)N/N=C/c1cc([N+](=O)[O-])ccc1O	8.6%	?	nt	0.1%	7.94µM*
COc1ccc(Nc2nnc(-c3ccc(C(N)=O)cc3)c3ccccc23)cc1	3.9%	-82.8*	5.3	-0.9%	-11.5%
O=C(O)CCCCC1CCSS1 (stereo unspecified)	18.3%	2.0	0.3	0.0%	3.16µM*
O=C(CCCN=C1NS(=O)(=O)c2ccccc21)OCC(=O)c1ccccc1Cl	12.6%	4.9	-2.6	-0.2%	-8.5%
CNc1cccnc1C=NNC(N)=S	nt	-88.5*	0.0	nt	nt
COc1cccc(-c2c(C#N)c(N)nc3c2c(C)nn3-c2ccccc2)c1O	?	-9.3	-21.3	0.7%	nt
CC1=C/C(=N\Nc2ccccc2[N+](=O)[O-])CC(C)(C)C1	-4.7%	-69.2*	-68.0*	-2.0%	14.1µM*
SMILES	Eya2 inh	Six1-Eya2 blk	CtBP-E1A inh	B2AR arrestin	L3MBTL1 block
Clc1ccccc1C1Nc2cccc3cccc(c23)N1	-4.4%	-0.6	nt	?	?
CCCCCn1c(=N)n(CC(O)COc2ccccc2OC)c2ccccc21 (stereo unspecified)	3.9%	-0.4	?	-0.4%	5.01µM*
NC(c1csc(Nc2nncc3ccccc23)n1)c1ccccc1Cl (stereo unspecified)	nt	-2.2	-3.5	nt	nt
S=C(NCc1ccccc1)NCc1ccccc1Cl	4.6%	-3.1	-67.7*	-0.3%	nt
CC1=Nc2ccccc2/C1=C/c1sc(=S)n(-c2cccc(C(=O)O)c2)c1O	?	?	-67.4*	0.2%	-6.8%
O=C1/C(=C/c2ccsc2)CC/C1=C\c1cccs1	-2.9%	nt	nt	nt	nt
CCc1ccc2[nH]c(C(=O)Nc3ccc4c(c3)OCO4)cc2c1	-3.7%	4.1	0.0	-0.5%	-14.0%
O=C(N/N=C/c1cc(Cl)cc([N+](=O)[O-])c1O)c1ccc2c(c1)OCO2	-3.1%	-19.9	?	-0.9%	-24.9%
O=C(N/N=C/c1cc(Cl)cc([N+](=O)[O-])c1O)c1ccccc1NS(=O)(=O)c1cccs1	-3.4%	-77.0*	-0.8	0.2%	-0.5%
O=C(NNC(=S)Nc1ccc(Cl)c(Cl)c1)c1ccccn1	0.3%	-89.9*	nt	0.9%	-91.4%
O=C1/C(=C\c2ccco2)CCC/C1=C\c1ccco1	6.1%	-28.5	-0.9	8.8%	3.55µM*
Cc1ccc(NC(=O)CN(C)C(=O)c2cccc(-n3cccc3)c2)cc1	32.2%	?	-2.5	-0.3%	3.98µM*
O=C1CC(c2ccco2)CC(O)=C1C=Nc1cc(Cl)ccc1O (stereo unspecified)	5.5%	-8.6	-7.4	-0.7%	35.5µM*
Clc1cccc(C2Nc3cccc4cccc(c34)N2)c1Cl	-5.5%	-9.4	-12.1	2.82µM*	-3.6%[2.29 µM]
O=C(O)/C=C/C(=O)Nc1ccc(Oc2ccc(NC(=O)/C=C/C(=O)O)cc2)cc1	8.5%	nt	nt	-0.3%	25.1µM*
COc1ccc(NC(=O)N(C)C[C@@H]2Oc3cc(C#CCN(C)C)ccc3S(=O)(=O)N([C@H](C)CO)C[C@H]2C)cc1	nt	6.5	15.5	nt	nt
CO/N=C(/C(=O)N[C@@H]1C(=O)N2C(C(=O)O)=CCS[C@H]12)c1cnc(N)s1	-10.4%	nt	nt	0.2%	nt
Oc1c(C(c2ccc(Cl)cc2)N2CCCC2)cc(Cl)c2cccnc12 (stereo unspecified)	0.5%	?	nt	-0.3%	?
Cc1cccc(NC(=O)CNCC(=O)Nc2cccc(C)c2C)c1C	-18.5%	0.3	2.4	-0.2%	nt
COc1cc(NCCCCC(C)N)c2nccc(C)c2c1 (stereo unspecified)	nt	-14.8	-11.0	nt	nt
COc1cc(Cl)cc(/C=N\NC(=O)c2ccc3c(c2)OCO3)c1O	nt	-88.4*	?	nt	nt
Cc1cc(C(=O)N/N=C/c2cccs2)n[nH]1	-8.4%	-5.8	3.6	0.3%	5.1%
CCN(CC)S(=O)(=O)c1cc(OC)ccc1N=Nc1ccc(O)c2ncccc12	-22.2%	-91.5*	nt	-0.6%	nt
Nc1c(Cl)ncnc1N/N=C/c1cccnc1	-29.0%	-7.8	-8.4	-0.5%	nt
O=C(CSc1ccccn1)N/N=C/c1cc([N+](=O)[O-])ccc1O	-27.1%	-88.5*	nt	-0.1%	nt
C=CCNC(=S)N/N=C(\C)c1ccccn1	22.3%	-89.5*	-97.0*	-0.9%	nt
O=C(Nc1ccc2c(c1)OCCO2)c1cccc2nc3ccccc3nc12	0.4%	?	-67.7*	-1.8%	-6.2%
Oc1ccc(/C=N/Nc2nc(-c3cccnc3)nc3ccccc23)c(O)c1	11.0%	-66.7*	-78.5*	0.3%	-27.3%
C/C(=N\Nc1cccc2cccnc12)c1ccccn1	9.1%	-14.6	-4.6	0.5%	13.1%
COc1ccc(Cc2c(O)nc(SCC(=O)c3ccc(OC)cc3)[nH]c2=O)cc1	9.4%	-86.4*	nt	0.0%	3.5%
